Source: PubChem (National Center for Advancing Translational Sciences (NCATS))
This is a sample that favours compounds with a hit; in the whole collection about 14% have one here.
Giardia FBPA inh = qHTS Assay for Inhibitors of Fructose-1,6-bisphosphate Aldolase from Giardia Lamblia | Potency, µM (highest dose often 59.6 µM), inactives show at the highest dose activity, negative = inhibition, most hits filed as inhibitors | 290,000 compounds, 0.71% hits | purified Giardia FBPA; further: potency means the concentration at half of the fitted maximal effect; nearly all actives have a fitted effect of over 55% in size
Target sequence (A8B2U2 whole entry, looked up): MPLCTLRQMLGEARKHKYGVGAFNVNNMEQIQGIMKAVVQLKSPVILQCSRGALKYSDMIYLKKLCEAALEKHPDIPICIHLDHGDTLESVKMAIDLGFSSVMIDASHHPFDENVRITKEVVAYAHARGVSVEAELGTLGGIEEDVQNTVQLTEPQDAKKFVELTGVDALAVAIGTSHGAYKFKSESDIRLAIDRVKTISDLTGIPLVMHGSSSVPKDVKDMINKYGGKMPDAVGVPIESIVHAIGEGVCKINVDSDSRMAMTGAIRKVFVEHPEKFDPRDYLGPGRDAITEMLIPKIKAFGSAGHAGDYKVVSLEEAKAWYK
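40 nM FBPA preincubated 10 min at RT with compound (up to 57.5 uM final), then substrate plus GAPDH/TPI/NAD/arsenate coupling and diaphorase/resazurin added. Fluorescence read after 20 min at RT, 525/598 nm.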
Sm TGR inh = qHTS Assay for the Inhibitors of Schistosoma Mansoni Peroxiredoxins | Schistosoma mansoni thioredoxin glutathione reductase (TGR), Q962Y6 | Potency, µM (top dose mostly 114 µM), for inactives: top-dose activity change, negative = inhibition, usual class: inhibitors | 360,000 compounds, 3% hits | purified TGR, DTNB reduction, TNB absorbance 405 nm; further: potency means the concentration at half of the fitted maximal effect; nearly all actives have a fitted effect of over 60% in size
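TGR 20 nM + NADPH 100 uM (dispensed conc.), cpd preinc 15 min RT; start with NADPH (500 uM addition) then DTNB (15 mM addition). Kinetic TNB absorbance, 405 nm filter. Four-parameter Hill fit across titration.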
Pf growth 96h = Primary qHTS for delayed death inhibitors of the malarial parasite plastid, 96 hour incubation | P. falciparum luciferase reporter growth, 96 h | Potency, µM (doses to about 28.7 µM), without a hit: at the top dose activity change, negative = inhibition, actives largely listed as inhibitors | 320,000 compounds, 6.9% hits; further: potency means the concentration at half of the fitted maximal effect
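Readout is luminescence from an integrated firefly luciferase in P. falciparum. Red cells, 2% hematocrit and 0.05% parasitemia final, were cultured with compound through two parasite generations (96 hours) at 37 C, 5% CO2.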
HCMV antiviral = qHTS Assay for inhibitors of the human cytomegalovirus (HCMV). HFF cells, HCMV-luciferase reporter, 72 h; hits give low values. activity change, negative = inhibition, % at 57.5 µM. 410,000 compounds, 4.5% hits; in the data active means activity change below about -60%; inconclusive means no clear call, values can overlap the other calls; inactive means above about -39%
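Luciferase read-out from HCMV-luciferase-infected HFFs (MOI 1 PFU/cell) 72 h post infection at 37C; compounds added after 16 h cell attachment; activity normalized between buffer-only basal and Salinomycin (10uM) inhibitor controls.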
Pf growth 48h = Primary qHTS for delayed death inhibitors of the malarial parasite plastid, 48 hour incubation. 310,000 compounds, 5.9% hits. P. falciparum luciferase growth in erythrocytes, 48 h. Potency, µM (series often up to 28.7 µM), without a hit: at the top dose activity change, negative = inhibition, hits mostly inhibitors; further: potency means the concentration at half of the fitted maximal effect
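Cell-based growth assay: transgenic P. falciparum expressing firefly luciferase, cultured in red cells within RPMI 1640 containing 0.5% w/v Albumax, 24 mM bicarbonate and gentamycin. A drop in luciferase activity indicates inhibition.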
An asterisk follows results filed as active; ? = inconclusive; nt = no result shown. Unless noted, the call rests on the fitted dose curve; in most records, active means well fitted curve in the direction sought with a large enough effect; inconclusive means small, poorly fitted or top-dose-only effect, or another doubt; inactive means no such curve, though single readings can be large; an effect the other way counts as inactive or inconclusive. On the % scale 0 is the no-effect control and ±100 the full control effect.

SMILES | Giardia FBPA inh | Sm TGR inh | Pf growth 96h | HCMV antiviral | Pf growth 48h
Cc1ccc(C)c(S(=O)(=O)NCc2ccc(C(=O)NCc3ccco3)cc2)c1 | -0.4% | ? | 9.28µM* | 10.3 | ?
COC1C(O)C(CO)OC1n1cnc2c(NC3CCCCC3)ncnc21 (centres undefined) | -2.8% | nt | nt | nt | nt
COc1ccc(CC(=O)NNC(=O)c2cccs2)cc1 | 6.5% | 0.0% | 2.94µM* | ? | 30.7%
COc1ccccc1N(CC(=O)NC1CCCCC1)S(=O)(=O)c1ccccc1 | 0.7% | -13.4% | 22.9% | -14.2 | -11.8%
COCCn1c(C)cc(O)c(C(c2ccccc2Cl)N2CCCCC2)c1=O (centres undefined) | nt | 28.2µM* | nt | 1.3 | nt
CCS(=O)(=O)Nc1cccc(C(=C2CCCCC2)c2cnc[nH]2)c1 | -3.4% | -5.4% | ? | -17.3 | 11.7µM*
COC(=O)C(c1ccccc1)(c1cn(C)c2cc(Br)ccc12)C(Nc1ccccc1)c1ccccc1 (centres undefined) | nt | nt | nt | -7.3 | nt
Cc1ccc(CNS(=O)(=O)c2ccc(CN3C(=O)c4cccnc4C3=O)s2)o1 | 9.1% | ? | 3.7% | -11.7 | 10.1%
Cc1cc(NC(=O)N2CCC(CN3CCCCCC3)CC2)ccc1Br | nt | -28.5% | nt | -17.1 | nt
O=C1C(Cl)=C(N2CCOCC2)C(=O)N1c1cccc(Cl)c1 | 18.3% | ? | -5.7% | -1.0 | ?
CC(C)CSc1nnc2c3ccccc3n(C)c2n1 | 6.2% | -1.4% | 6.57µM* | 410.2 | 122.3%
O=C(NCc1cccs1)c1ccc2sc([C@@H]3O[C@H](CO)[C@H](O)[C@H](O)[C@H]3O)nc2c1 | nt | nt | nt | 15.9 | nt
COc1ccc(C2(CNC(=O)c3cccc([N+](=O)[O-])c3)CCCCC2)cc1OC | -23.4% | -10.4% | 5.86µM* | -15.8 | ?
Oc1ccc(Cl)cc1-c1cc(-c2ccccc2Cl)[nH]n1 | -9.5% | 5.2% | 5.3% | 118.0 | 9.28µM*
COc1ccc(C(=O)N[C@H](C(=O)Nc2sccc2C(N)=O)C(C)C)cc1 | -3.3% | 3.0% | 12.6% | ? | -22.8%
Cc1nc2ccc(S(=O)(=O)NC(C(=O)NCc3ccco3)C(C)C)cc2s1 (centres undefined) | -0.9% | -12.5% | 33.5% | -64.5* | -9.2%
CCOC(=O)c1nc2cc3n(c(CC(C)C)c-2c1C)CC(C)=C3C | -16.6% | 56.2µM* | 3.29µM* | -35.9 | 1.17µM*
O=C(/C=C/[C@H]1O[C@@H](n2ccc(=O)[nH]c2=O)[C@H](O)[C@@H]1O)NCC1CCCO1 (some centres undefined) | nt | nt | nt | -8.9 | nt
COc1ccc(N2CCN(C(=O)COC(=O)COc3cc(C)cc(C)c3)CC2)cc1 | nt | -5.3% | 14.2% | -26.4 | -25.0%
Cc1oc2c(CN3CCOCC3)c(O)ccc2c(=O)c1-c1ccc(Br)cc1 | 1.2% | 2.9% | 13.1µM* | -36.8 | 4.15µM*
CCOc1cc(C(=O)Nc2cccc3ncccc23)cc(OCC)c1OCC | -0.9% | -9.6% | 14.7µM* | 32.9 | nt
Cc1ncc([N+](=O)[O-])n1CCO | 1.9% | 14.2% | 17.0% | -2.4 | 12.6%
COc1ccc(OC)c(C2(O)CSC(=Nc3cccnc3)N2Cc2ccco2)c1 (centres undefined) | -6.7% | -12.7% | 4.65µM* | 35.5 | 11.7µM*
CC1CC(C)CN(S(=O)(=O)c2cc3c4c(c2)CCC(=O)N4CCC3)C1 (centres undefined) | nt | 0.0% | -19.6% | -38.2 | ?
Cc1c(C(=O)N2CCN(c3ccc([N+](=O)[O-])cc3)CC2)sc2ncn(CC(=O)N3CCOCC3)c(=O)c12 | -1.1% | 14.5% | ? | -80.4* | -29.4%
SMILES | Giardia FBPA inh | Sm TGR inh | Pf growth 96h | HCMV antiviral | Pf growth 48h
CC(C)CCNc1nc(N)c([N+](=O)[O-])c(N2CCCCCC2)n1 | -4.6% | -2.0% | 2.08µM* | -93.7* | 3.7µM*
Cc1cc(=O)n2nc(N3CCCC3C(=O)Nc3cccc(F)c3)sc2n1 (centres undefined) | -17.4% | 1.9% | ? | 12.9 | 17.6%
COc1cccc(OC)c1C(=O)Nc1cc2c(cc1N1CCOCC1)n(C)c(=O)n2C | -11.4% | -11.2% | ? | 12.7 | 8.28µM*
CC(C)c1cc(Cn2c3ccccc3c(=O)n2C(C)Cn2cc(CCCC#N)nn2)on1 (centres undefined) | nt | nt | nt | 14.5 | nt
COc1cccc(CNC(=O)c2oc3c(c2C)-c2nn(Cc4cccc(Cl)c4)cc2CC3)c1 | nt | -0.6% | nt | -92.0* | nt
CC(C)[C@H](NC(=O)[C@@H]1Cc2c([nH]c3ccccc23)C2c3ccccc3C(=O)N21)C(=O)N1CCC[C@@H]1C(=O)O (some centres undefined) | -1.9% | 1.2% | 14.7µM* | -4.1 | -11.1%
CCC(C)[C@H](NC(=O)[C@@H]1Cc2ccccc2CN1)C(=O)NCc1ccc(C)cc1 (some centres undefined) | nt | nt | nt | -19.5 | nt
O=C(NNc1c2ccccc2nc2ccccc12)c1ccc(Cl)cc1 | -5.0% | -9.3% | -1.2% | 89.7 | 13.1µM*
Cc1cccnc1NC(=O)CNC(=O)COc1ccccc1 | nt | -0.7% | 26.1% | 11.6 | 18.3%
Cn1c(NCCCN2CCOCC2)nc2c1c(=O)n(Cc1ccc(Cl)c(Cl)c1)c(=O)n2C | 7.7% | 14.8% | nt | 31.8 | 13.1µM*
CCOc1ccc(C(=O)OC(C)C(=O)N2CCN(Cc3ccccc3)CC2)cc1 (centres undefined) | nt | nt | nt | 0.1 | nt
Cc1ccc(OCC(=O)NNC(=O)C2CCN(c3ncnc4sc(C)c(C)c34)CC2)cc1 | nt | -0.8% | ? | -22.7 | ?
CSc1cccc(NC(=O)/C=C/c2ccccc2)c1 | -14.3% | 1.6% | 10.4µM* | 14.9 | 118.6%
N=c1c2c(-c3ccccc3)c(-c3ccccc3)n(Cc3ccco3)c2ncn1CCO | 0.2% | ? | -18.8% | -5.3 | ?
CCC[C@H]1[C@H](N(Cc2cccs2)Cc2cccs2)CC[C@@]23CCCN2C(=O)CCC[C@@H]13 | nt | nt | nt | 18.4 | nt
O=C(O)CCc1ccc(-c2ccc(F)cc2)n1CC(=O)O | 9.7% | ? | 0.0% | -28.6 | 7.8%
O=C(c1cccc(Br)c1)N1CCN(S(=O)(=O)N2CCCCC2)CC1 | nt | -4.5% | 13.9% | -10.5 | 16.4%
CCCCCCCCCCCC(=O)NC(C(=O)OCC)C(O)c1cccc([N+](=O)[O-])c1 (centres undefined) | -4.3% | -46.1% | ? | 16.4 | ?
CC(C)(C)c1ccc(C(=O)NCc2nnc(SCC(=O)N3CCCC3)o2)cc1 | nt | nt | nt | 8.0 | nt
C=CCOC(=O)C(C#N)c1nc2ccccc2nc1N1CCN(c2ccccc2OC)CC1 (centres undefined) | -13.4% | -1.9% | 8.28µM* | 11.2 | 5.86µM*
Clc1cccc(OCCN2CCCC2)c1 | -13.6% | -12.4% | 100.7% | 4.0 | -9.4%
Cc1ccc2c(c1)C(=O)C(=O)N2CCOc1ccccc1 | -7.9% | nt | 1.7% | -73.3* | 4.6%
